# Source: PubChem BioAssay (NCATS)
# Inconclusive results are not listed. A call without a number means that no potency is given here. Activity calls are given as the source filed them. Calls come from the whole dose curve; as a rule, active = well fitted inhibition curve with a large enough effect; inconclusive = small, poorly fitted or top-dose-only effect; inactive = flat fitted curve, though single readings scatter. Starred links: 1 amine or outer side, 2 acyl side, 3 side chain; linkers in the order of their positions; H or OH if unused. Positions of bridges follow the written chain, without caps; N, C: chain ends. Non-standard residues stand in square brackets, D forms with d. Residues, ends and D or L forms follow the SMILES beside them. Chains are numbered I, II in the order given. *: point of attachment. Actinocin(9to1) = Cc1c2oc3c(C)ccc(C(=O)[*:1])c3nc-2c(C(=O)[*:2])c(N)c1=O; NMeV = CN[CH](C(=O)O)C(C)C; Nva = CCC[C@H](N)C(=O)O; Cbz = O=C(OCc1ccccc1)*; Sar = CNCC(=O)O
# Molecular target: Calcium and integrin-binding protein 1 (Homo sapiens) (UniProt Q99828)
# Sequence (Q99828 whole entry, looked up): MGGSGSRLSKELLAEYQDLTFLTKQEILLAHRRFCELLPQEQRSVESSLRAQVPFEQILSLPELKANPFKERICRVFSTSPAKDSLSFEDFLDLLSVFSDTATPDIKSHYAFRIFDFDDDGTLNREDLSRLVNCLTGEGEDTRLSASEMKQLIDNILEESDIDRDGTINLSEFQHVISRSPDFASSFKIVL
# Test: Primary qHTS for Identification of Calcium Integrin Binding Protein 1 (CIB1) Competitor (AID 1508620);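 note: GST tagged CIB1 binding a fluorescein labelled alphaIIb integrin peptide tracer; top concentration of the series differs between compounds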
# Conditions: CIB1-GST / FITC-alphaIIb peptide fluorescence polarization; series mostly up to 57.7 µM
# Method in brief: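 Fluorescence polarization competition: CIB1-GST (1 uM final) preincubated with compound 15 min at room temperature, then FITC-labeled alphaIIb peptide (100 nM final) added for another 15 min. Polarization read at Ex 480/Em 540.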
row,Compound,Potency
1,COc1ccc2c(c1OC)C(=O)OC2[C@H]1c2c(cc3c(c2OC)OCO3)CCN1C (stereo partly drawn),inactive
2,Nc1nc(N)c2nc(-c3cccc(O)c3)c(-c3cccc(O)c3)nc2n1,inactive
3,C[C@H](NCc1ccc(OCc2cccc(F)c2)cc1)C(N)=O,inactive
4,C#C[C@]1(O)CC[C@@H]2[C@@H]3CCC4=CC(=O)CC[C@@H]4[C@H]3CC[C@@]21CC,inactive
5,C=C1C(=CC=C2CCC[C@]3(C)[C@@H]([C@H](C)CCCC(C)(C)O)CC[C@@H]23)C[C@@H](O)C[C@@H]1O,inactive
6,OC[C@H]1OC(O)C[C@@H](O)[C@H]1O (stereo partly drawn),inactive
7,CCCCCCCCCCCCc1ccc(S(=O)(=O)Nc2nncs2)cc1,inactive
8,CO[C@@H]1[C@@H](O)[C@H](O)[C@@H](n2c3c(Cl)cccc3c3c4c(c5c6cccc(Cl)c6[nH]c5c32)C(=O)NC4=O)O[C@@H]1CO,inactive
9,C=C1CCC2[C@](C)(CO)C(O)CC[C@]2(C)C1CC=C1C(=O)OCC1O (stereo partly drawn),inactive
10,Nc1nc(=O)n([C@H]2CSC(CO)O2)cc1F (stereo partly drawn),inactive
11,C[C@@]12C[C@@]3(O)O[C@@H](O1)[C@]1(COC(=O)c4ccccc4)[C@@H]3C[C@@]12O[C@@H]1O[C@H](CO)[C@@H](O)[C@H](O)[C@@H]1O,inactive
12,C[C@H]1O[C@H](O[C@H]2[C@H](O)[C@@H](O)[C@@H](O[C@H]3[C@H](O)[C@@H](O)C(O)O[C@H]3CO)O[C@H]2CO)[C@H](O)[C@@H](O)[C@H]1N[C@H]1C=C(CO)[C@@H](O)[C@H](O)[C@@H]1O (stereo partly drawn),inactive
13,CNC(=O)c1ccc(Nc2cc(Nc3ccccc3S(=O)(=O)C(C)C)c3cc[nH]c3n2)nc1,inactive
14,CCC[C@@H](C=O)NC(=O)[C@H](CC(C)C)NC(=O)[C@H](CC(C)C)NC(=O)OCc1ccccc1 (Cbz-Leu-Leu-[Nva]-aldehyde),inactive
15,"Cc1c2oc3c(C)ccc(C(=O)NC4C(=O)NC(C(C)C)C(=O)N5CCCC5C(=O)N(C)CC(=O)N(C)C(C(C)C)C(=O)OC4C)c3nc-2c(C(=O)NC2C(=O)NC(C(C)C)C(=O)N3CCCC3C(=O)N(C)CC(=O)N(C)C(C(C)C)C(=O)OC2C)c(N)c1=O (stereo not drawn) (I: TVP[Sar][NMeV] / II: TVP[Sar][NMeV]; ester I:1-I:C, II:1-II:C; linker I:N-II:N via Actinocin(9to1); configuration not given here)",inactive
16,CC(=O)O[C@@]12CO[C@H]1C[C@H](O)[C@@]1(C)C(=O)[C@H](O)C3=C(C)[C@@H](OC(=O)C(O)[C@@H](NC(=O)OC(C)(C)C)c4ccccc4)C[C@@](O)([C@@H](OC(=O)c4ccccc4)[C@@H]21)C3(C)C (stereo partly drawn),inactive
17,C#C[C@]1(O)CC[C@@H]2[C@@H]3CCc4cc(O)ccc4[C@H]3CC[C@@]21C,inactive
18,CC(C)OC(=O)[C@H](C)N[P@](=O)(OC[C@H]1O[C@@H](n2ccc(=O)[nH]c2=O)[C@](C)(F)[C@H]1O)Oc1ccccc1,inactive
19,CC[C@@]1([C@@H]2O[C@@H]([C@H]3O[C@@](O)(CO)[C@H](C)C[C@H]3C)C[C@H]2C)CC[C@H]([C@]2(C)CC[C@]3(C[C@H](O)[C@@H](C)[C@@H]([C@@H](C)[C@@H](OC)[C@H](C)C(=O)O)O3)O2)O1,inactive
20,O=C(O)C(=O)Nc1cccc(C2=NN=N[N]2)c1,inactive
21,CC(=O)OCC(=O)[C@@]1(O)CC[C@H]2[C@@H]3CCC4=CC(=O)CC[C@]4(C)[C@@H]3C(=O)C[C@@]21C,inactive
22,CC(C=CC(=O)NO)=C[C@@H](C)C(=O)c1ccc(N(C)C)cc1,inactive
23,CC(C)(O)CC[C@@H](O)[C@](C)(O)[C@H]1CC[C@@]2(O)C3=CC(=O)[C@@H]4C[C@@H](O)[C@@H](O)C[C@]4(C)[C@@H]3CC[C@]12C,inactive
24,C=C1C(=O)O[C@H]2[C@@H]1CCC(C)=CCC[C@@]1(C)O[C@@H]21,inactive
25,COc1ccc([C@@H]2CNC(=O)C2)cc1OC1CCCC1,inactive
26,Cc1ccc([N+](=O)[O-])cc1S(=O)(=O)N(C)N=Cc1cnc2ccc(Br)cn12,inactive
27,CC(=O)O[C@H]1C[C@@H]2CC[C@H]3[C@H]4C[C@H]([N+]5(C)CCCCC5)[C@@H](OC(C)=O)[C@@]4(C)CC[C@@H]3[C@@]2(C)C[C@H]1[N+]1(C)CCCCC1,inactive
28,CC(C)[C@H](CO)Nc1nc(Nc2cccc(Cl)c2)c2ncn(C(C)C)c2n1,inactive
